{"source": "PubChem BioAssay AID651900", "about": "(Broad Institute, 2012)", "test": "NIH3T3 cell viability loss – plate reader, cherry-pick, two tests, cytotoxicity control, dose response (AID 651900)", "conditions": "activity: test 2 concentration series, at 26 µM", "note": "The list shows a part of the results. Calls of active or inactive are those of the source. No rule for the calls is given here."}
{"smiles": "Cc1nc(=O)c(-c2ccccc2)c(C)n1-c1ccc(Br)cc1", "values": [{"measurement": "activity", "result": -4.55, "unit": "%"}, {"measurement": "outcome", "result": "inactive"}]}
{"smiles": "CS(=O)(=O)N1[C@H](C(=O)NCc2ccncc2)[C@@H](CO)[C@@H]2Cn3c(ccc(C4=CCCCC4)c3=O)[C@@H]21", "values": [{"measurement": "outcome", "result": "inactive"}]}
{"smiles": "Cc1ccc(Cc2c(C)nc3nc(SCC(=O)NCCN4CCOCC4)nn3c2C)cc1", "values": [{"measurement": "activity", "result": -6.78, "unit": "%"}, {"measurement": "outcome", "result": "inactive"}]}
{"smiles": "Cn1c(=O)c2c(nc(OCc3cccnc3)n2Cc2ccccc2)n(C)c1=O", "values": [{"measurement": "activity", "result": -10.3, "unit": "%"}, {"measurement": "outcome", "result": "inactive"}]}
{"smiles": "CC(=O)c1ccc(N2CCN(C(=O)c3ccc4nc[nH]c4c3)CC2)cc1", "values": [{"measurement": "activity", "result": -0.738, "unit": "%"}, {"measurement": "outcome", "result": "inactive"}]}
{"smiles": "CC(=O)CSc1nnc(CSc2ncccn2)n1C1CCCCC1", "values": [{"measurement": "activity", "result": 1.8, "unit": "%"}, {"measurement": "outcome", "result": "inactive"}]}
{"smiles": "O=c1[nH]c(N2CCN(Cc3ccc4c(c3)OCO4)CC2)nc2c1CCCC2", "values": [{"measurement": "activity", "result": 6.08, "unit": "%"}, {"measurement": "outcome", "result": "inactive"}]}
{"smiles": "Cc1nc2nc(SCC(=O)NCc3ccco3)nn2c(C)c1Cc1ccccc1", "values": [{"measurement": "activity", "result": -7.64, "unit": "%"}, {"measurement": "outcome", "result": "inactive"}]}
{"smiles": "CCCOc1ccc2c3c(c(=O)oc2c1OCCC)CCC3", "values": [{"measurement": "activity", "result": -3.77, "unit": "%"}, {"measurement": "outcome", "result": "inactive"}]}
{"smiles": "C=CCn1c(SCc2c(C(=O)OC)sc(N)c2C(=O)OC)nnc1-c1ccc(Cl)cc1", "values": [{"measurement": "activity", "result": -11.5, "unit": "%"}, {"measurement": "outcome", "result": "inactive"}]}
{"smiles": "C=C(C)CSc1nc(N)c2c3c(sc2n1)CCC3", "values": [{"measurement": "activity", "result": 4.68, "unit": "%"}, {"measurement": "outcome", "result": "inactive"}]}
{"smiles": "O=C(c1ccncc1)N1CC[C@@H]2[C@H]1c1cc(Br)ccc1N[C@@H]2CO", "values": [{"measurement": "outcome", "result": "inactive"}]}
{"smiles": "CC1(C)CC(=O)C=C(c2ccc3ncccc3c2)C1", "values": [{"measurement": "activity", "result": -5.48, "unit": "%"}, {"measurement": "outcome", "result": "inactive"}]}
{"smiles": "COCCNC(=O)C[C@H]1CC[C@@H]2[C@H](COc3ccc(NC(=O)Nc4cccc(F)c4)cc3C(=O)N2C)O1", "values": [{"measurement": "outcome", "result": "inactive"}]}
{"smiles": "COc1cc(-c2n[nH]c(=S)n2Cc2ccccc2)cc(OC)c1OC", "values": [{"measurement": "activity", "result": 8.41, "unit": "%"}, {"measurement": "outcome", "result": "inactive"}]}
{"smiles": "Cc1c(OC(C)C(=O)NCC2CCC(C(=O)O)CC2)ccc2c1oc(=O)c1ccccc12", "note": "(configuration not stated)", "values": [{"measurement": "activity", "result": 1.67, "unit": "%"}, {"measurement": "outcome", "result": "inactive"}]}
{"smiles": "Cc1c2cnn(CC(=O)NCc3ccccn3)c(=O)c2c(C)n1Cc1ccc(Cl)cc1", "values": [{"measurement": "activity", "result": 7.63, "unit": "%"}, {"measurement": "outcome", "result": "inactive"}]}
{"smiles": "CCC(CO)Oc1cc(NC(=O)c2cccc(F)c2)c2ncn(C(C)C)c2c1", "note": "(configuration not stated)", "values": [{"measurement": "outcome", "result": "inactive"}]}
{"smiles": "CN1c2ccc(-c3ccccc3)cc2[C@H]2[C@H](CCN2C(=O)Cc2ccccn2)[C@H]1CO", "values": [{"measurement": "outcome", "result": "inactive"}]}
{"smiles": "CC(=O)O[C@]1(C(C)=O)CC[C@H]2[C@@H]3C=C(C)C4=CC(=O)CC[C@]4(C)[C@H]3CC[C@@]21C", "values": [{"measurement": "activity", "result": -6.83, "unit": "%"}, {"measurement": "outcome", "result": "inactive"}]}
{"smiles": "O=C(CSc1n[nH]c(-c2cccnc2)n1)Nc1ccnc2ccccc12", "values": [{"measurement": "activity", "result": -10.2, "unit": "%"}, {"measurement": "outcome", "result": "inactive"}]}
